Records with an inconclusive call do not appear. Calls of active or inactive are those of the source. Calls come from the whole dose curve; as a rule, active = well fitted curve in the direction sought with a large enough effect; inconclusive = small, poorly fitted or top-dose-only effect, or another doubt; inactive = no such curve, though single readings can be large; an effect the other way counts as inactive or inconclusive.
Columns and labels:
[1] = target: Rap guanine nucleotide exchange factor 3 (Homo sapiens) (UniProt O95398); test: Confirmatory qHTS for antagonist of cAMP-regulated guanine nucleotide exchange factor 3 (EPAC1) (AID 1645880); note: nearly all actives have a fitted effect of over 55% in size; note: potency is the fitted concentration of half-maximal effect
Rap guanine nucleotide exchange factor 3 (Homo sapiens), sequence (O95398 whole entry, looked up): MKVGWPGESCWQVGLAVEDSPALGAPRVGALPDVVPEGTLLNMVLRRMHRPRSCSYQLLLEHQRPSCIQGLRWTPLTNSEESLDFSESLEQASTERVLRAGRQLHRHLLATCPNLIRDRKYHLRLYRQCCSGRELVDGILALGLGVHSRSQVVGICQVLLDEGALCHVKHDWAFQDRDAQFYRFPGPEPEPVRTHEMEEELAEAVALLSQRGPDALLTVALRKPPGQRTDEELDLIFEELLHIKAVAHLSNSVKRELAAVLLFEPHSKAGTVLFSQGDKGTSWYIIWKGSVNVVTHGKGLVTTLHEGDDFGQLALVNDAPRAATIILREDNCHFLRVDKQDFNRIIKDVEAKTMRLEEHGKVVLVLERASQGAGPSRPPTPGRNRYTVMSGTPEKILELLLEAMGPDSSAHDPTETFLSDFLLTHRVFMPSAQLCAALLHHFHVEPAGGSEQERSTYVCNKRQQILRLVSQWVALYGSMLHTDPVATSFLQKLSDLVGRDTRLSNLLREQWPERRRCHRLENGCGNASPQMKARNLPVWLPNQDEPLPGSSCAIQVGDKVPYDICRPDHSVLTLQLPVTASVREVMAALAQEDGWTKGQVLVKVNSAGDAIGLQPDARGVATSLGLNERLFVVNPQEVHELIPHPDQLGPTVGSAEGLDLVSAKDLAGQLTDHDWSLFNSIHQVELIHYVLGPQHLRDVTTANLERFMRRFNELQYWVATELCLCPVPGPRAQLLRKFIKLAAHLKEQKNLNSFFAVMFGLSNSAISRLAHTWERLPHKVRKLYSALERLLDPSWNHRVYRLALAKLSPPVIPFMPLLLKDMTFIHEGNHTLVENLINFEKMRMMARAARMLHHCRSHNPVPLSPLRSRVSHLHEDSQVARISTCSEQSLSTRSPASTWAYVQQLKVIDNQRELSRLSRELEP
Method in brief: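 Released BODIPY-GDP fluoresces less than Rap1-bound BODIPY-GDP; the signal is followed at 480/540 nm at 5-min intervals over 30 min, after 5 min at room temperature. Reactions contain 100 nM EPAC1, 250 nM RAP1B-BODIPY-GDP and 50 uM GDP; results are normalized to ATA and DMSO.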

[2] = target: Rap guanine nucleotide exchange factor 3 (Homo sapiens) (UniProt O95398); test: Confirmatory qHTS for agonist of cAMP-regulated guanine nucleotide exchange factor 3 (EPAC1) (AID 1645881); note: nearly all actives have a fitted effect of over 75% in size; note: potency is the fitted concentration of half-maximal effect;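 for activation: EPAC1 catalysed release of BODIPY-GDP from Rap1B seen as fluorescence loss; 100% = effect of cAMP agonist control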
[3] = target: Rap guanine nucleotide exchange factor 4 (Homo sapiens) (UniProt Q8WZA2); test: Confirmatory qHTS for agonist of cAMP-regulated guanine nucleotide exchange factor 4 (EPAC2) (AID 1645884);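 note: nucleotide exchange releases bodipy-GDP from Rap1 and this lowers its fluorescence; nearly all actives have a fitted effect of over 65% in size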; note: potency is the fitted concentration of half-maximal effect; for activation: % is set by controls: 0 for no effect and ±100 for the full control effect
Rap guanine nucleotide exchange factor 4 (Homo sapiens), sequence (Q8WZA2 whole entry, looked up): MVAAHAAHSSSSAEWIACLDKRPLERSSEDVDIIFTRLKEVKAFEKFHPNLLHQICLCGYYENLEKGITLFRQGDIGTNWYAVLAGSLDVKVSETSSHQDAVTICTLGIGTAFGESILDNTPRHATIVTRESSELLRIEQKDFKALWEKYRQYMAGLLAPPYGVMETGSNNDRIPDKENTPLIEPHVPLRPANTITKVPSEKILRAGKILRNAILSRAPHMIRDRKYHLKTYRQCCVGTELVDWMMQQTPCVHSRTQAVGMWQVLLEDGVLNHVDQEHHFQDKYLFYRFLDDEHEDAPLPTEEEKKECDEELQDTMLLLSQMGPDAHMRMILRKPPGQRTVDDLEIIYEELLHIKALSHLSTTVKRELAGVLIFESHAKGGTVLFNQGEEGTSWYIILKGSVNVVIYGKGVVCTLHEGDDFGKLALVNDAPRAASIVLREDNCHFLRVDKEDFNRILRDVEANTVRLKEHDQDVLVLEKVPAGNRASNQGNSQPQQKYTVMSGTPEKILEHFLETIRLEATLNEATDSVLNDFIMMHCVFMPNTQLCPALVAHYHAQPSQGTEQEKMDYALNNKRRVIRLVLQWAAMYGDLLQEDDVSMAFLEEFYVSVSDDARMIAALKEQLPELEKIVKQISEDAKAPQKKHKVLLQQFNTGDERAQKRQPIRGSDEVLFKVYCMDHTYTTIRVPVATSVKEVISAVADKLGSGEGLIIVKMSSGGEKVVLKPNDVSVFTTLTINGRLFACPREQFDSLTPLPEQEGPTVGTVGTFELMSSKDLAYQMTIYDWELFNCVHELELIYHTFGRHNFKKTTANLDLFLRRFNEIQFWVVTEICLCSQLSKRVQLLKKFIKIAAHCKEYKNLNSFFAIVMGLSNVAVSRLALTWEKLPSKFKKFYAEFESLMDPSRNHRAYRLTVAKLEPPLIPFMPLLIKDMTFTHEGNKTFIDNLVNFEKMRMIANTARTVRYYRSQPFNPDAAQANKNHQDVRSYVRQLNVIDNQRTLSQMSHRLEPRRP

[4] = target: Rap guanine nucleotide exchange factor 4 (Homo sapiens) (UniProt Q8WZA2); test: Confirmatory qHTS for antagonist of cAMP-regulated guanine nucleotide exchange factor 4 (EPAC2) (AID 1645885); note: nearly all actives have a fitted effect of over 25% in size; note: potency is the fitted concentration of half-maximal effect; for activity change, negative = inhibition: % is set by controls: 0 for no effect and ±100 for the full control effect
[5] = target: Rap guanine nucleotide exchange factor 3 (Homo sapiens) (UniProt O95398); test: Counterscreen qHTS for antagonist of cAMP-regulated guanine nucleotide exchange factor 3 (EPAC1) (AID 1645888); note: % of control where 0% means no effect
Method in brief: (§1)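 Rap1B–BODIPY-GDP (250 nM) with 50 uM GDP; compounds pin-transferred to 9.74 nM–152 uM final (activator) or from 7.32 nM upwards (inhibitor). Fluorescence Ex/Em 480/540 nm read at 5 and 30 min, then after adding cAMP or buffer, at room temperature.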

[6] = target: Rap guanine nucleotide exchange factor 3 (Homo sapiens) (UniProt O95398); test: Counterscreen qHTS for agonist of cAMP-regulated guanine nucleotide exchange factor 3 (EPAC1) (AID 1645889); note: nearly all actives have a fitted effect of over 40% in size; note: potency is the fitted concentration of half-maximal effect; for activation: % of control where 0% means no effect
Method in brief: as §1

Nc1ncnc2c1nc(Br)n2[C@@H]1O[C@@H]2COP(=O)(O)O[C@H]2[C@H]1O
active: Potency [1] 5.36 µM | Potency [2] 7.08 µM | Potency [3] 2.24 µM
inactive: Potency [4] | Potency [5] | Potency [6]

CC1(C)CC(=O)C2=C(C1)c1c(ccc3ccccc13)NC2c1cc([N+](=O)[O-])cc([N+](=O)[O-])c1O (configuration not stated)
active: Potency [1] 9.53 µM | Potency [4] 26.9 µM
inactive: Potency [2] | Potency [3] | Potency [5] | Potency [6]

C=CC(=C)CC(NC)c1ccccc1 (configuration not stated)
inactive: Potency [1] | Potency [2] | Potency [3] | Potency [5] | Potency [6]
active: Potency [4] 84.9 µM

O=C(NCCCn1ccnc1)c1cc(-c2cccnc2)nc2ccc(Br)cc12
inactive: Potency [1] | Potency [2] | Potency [3] | Potency [4] | Potency [5] | Potency [6]

O=C(O)c1ccc(N/N=C/c2ccc3c(c2)OCO3)cc1
inactive: Potency [1] | Potency [2] | Potency [3] | Potency [5] | Potency [6]
active: Potency [4] 33.8 µM

CC(=O)N1CCc2cc(Br)cc(S(=O)(=O)NCCCN(C)Cc3ccccc3)c21
active: Potency [4] 23.9 µM
inactive: Potency [1] | Potency [2] | Potency [3] | Potency [5] | Potency [6]

O=[N+]([O-])c1cc(Cl)ccc1NCCc1ccccn1
inactive: Potency [1] | Potency [2] | activation [3] -1.04% [at 17.1 µM, percent relative to cAMP agonist control] | Potency [4] | activity change, negative = inhibition [5] -15.1% [at 30.8 µM] | activation [6] -0.252% [at 30.8 µM]

CC1=NOC(=O)/C1=C\c1ccc(-c2ccc(Cl)cc2Cl)o1
inactive: Potency [2] | activation [3] -0.185% [at 17.1 µM, percent relative to cAMP agonist control] | Potency [4] | activity change, negative = inhibition [5] -37.2% [at 30.8 µM] | activation [6] 15.1% [at 30.8 µM]
active: Potency [1] 15.8 µM

C=CCOc1ccc(C(c2c(C(=O)O)[nH]c3ccccc23)c2c(C(=O)O)[nH]c3ccccc23)cc1
active: Potency [1] 33.8 µM
inactive: Potency [2] | Potency [3] | Potency [4] | Potency [5] | Potency [6]

Oc1ccccc1-c1nc(NCc2ccccc2)c2ccccc2n1
inactive: Potency [1] | Potency [2] | Potency [3] | Potency [4] | Potency [5] | Potency [6]

CC1Cc2cc(C(=O)O)ccc2O1 (configuration not stated)
inactive: Potency [1] | Potency [2] | Potency [3] | Potency [4] | Potency [5] | Potency [6]

N#Cc1c(-c2ccccc2)nc(SCc2ccc(Cl)cc2)[nH]c1=O
inactive: Potency [2] | Potency [3] | Potency [5] | Potency [6]
active: Potency [1] 33.8 µM | Potency [4] 33.8 µM

CCCCNC(=O)Cn1nc(N2CCN(c3ccccc3OC)CC2)ccc1=O
inactive: Potency [1] | Potency [2] | Potency [3] | Potency [4] | Potency [5] | Potency [6]

Cc1cnc(C(=O)N(c2ccc(N3CCOCC3)cc2)C2C(=O)Nc3ccccc3N=C2c2ccc(F)cc2)cn1 (configuration not stated)
inactive: Potency [1] | Potency [2] | Potency [3] | Potency [4] | Potency [5] | Potency [6]

Cc1ccc(NC(=O)COC(=O)Cn2c(C)csc2=O)c([N+](=O)[O-])c1
inactive: Potency [1] | Potency [2] | Potency [3] | Potency [4] | Potency [5] | Potency [6]

O=C1c2cccc3cccc(c23)N1Cc1ccc(F)cc1
inactive: Potency [1] | Potency [2] | activation [3] 1.12% [at 17.1 µM, percent relative to cAMP agonist control] | Potency [4] | activity change, negative = inhibition [5] -16.7% [at 30.8 µM] | activation [6] 4.85% [at 30.8 µM]

C(=N\N1CCN(C(c2ccccc2)c2ccccc2)CC1)/c1ccc2c(c1)OCO2
inactive: Potency [1] | Potency [2] | Potency [3] | Potency [5] | Potency [6]
active: Potency [4] 84.9 µM

COc1cccc(/C(=N/O)C2CC2c2ccc(Cl)cc2)c1 (configuration not stated)
inactive: Potency [1] | Potency [2] | activation [3] 1.73% [at 17.1 µM, percent relative to cAMP agonist control] | Potency [4] | activity change, negative = inhibition [5] -11.7% [at 30.8 µM] | activation [6] 9.41% [at 30.8 µM]

Nc1ccc2ccccc2c1C(=O)c1ccccc1
inactive: Potency [1] | Potency [2] | Potency [3] | Potency [4] | Potency [5] | Potency [6]

O=C(N/N=C/c1cn(-c2ccccc2)nc1-c1cccnc1)c1ccccc1
inactive: Potency [1] | Potency [2] | activation [3] 6.58% [at 17.1 µM, percent relative to cAMP agonist control] | Potency [4] | activity change, negative = inhibition [5] -17.7% [at 30.8 µM] | activation [6] 18.8% [at 30.8 µM]

CCC(C(=O)NCc1ccc(OC)c(OC)c1)n1nc(C)c2c(C)n(-c3ccc(C)cc3)nc2c1=O (configuration not stated)
inactive: Potency [1] | Potency [2] | Potency [3] | outcome [4] inactive [at 12.7 µM] | Potency [5] | Potency [6]

O=c1cc(-c2ccccc2)nc2c(-c3ccccc3)c(C(F)(F)F)[nH]n12
inactive: Potency [2] | Potency [3] | Potency [5] | Potency [6]
active: Potency [1] 42.6 µM | Potency [4] 16.9 µM

CN(CC(=O)Nc1cccc(F)c1)C(=O)CN1c2cccc3cccc(c23)S1(=O)=O
inactive: Potency [2] | Potency [3] | Potency [4] | Potency [5] | Potency [6]
active: Potency [1] 75.7 µM

CC(C)CNC(=O)c1c(-c2ccccc2)c(-c2ccccc2)nn(C)c1=O
inactive: Potency [1] | Potency [2] | Potency [3] | outcome [4] inactive [at 12.7 µM] | Potency [5] | Potency [6]

C/C(=N\NC(=O)c1cc(-c2cccc([N+](=O)[O-])c2)n[nH]1)c1ccccc1O
active: Potency [1] 26.9 µM
inactive: Potency [2] | Potency [3] | Potency [4] | Potency [5] | Potency [6]

COc1ccc(NC(=O)Cn2cnc3sc(C)c(S(=O)(=O)N4CCOCC4)c3c2=O)c(OC)c1
inactive: Potency [1] | Potency [2] | activation [3] -0.644% [at 17.1 µM, percent relative to cAMP agonist control] | Potency [4] | activity change, negative = inhibition [5] -23.9% [at 30.8 µM] | activation [6] 3.18% [at 30.8 µM]

CC(Oc1ccccc1)C(=O)Nc1nnc(S(=O)(=O)N2CCCCC2)s1 (configuration not stated)
inactive: Potency [1] | Potency [2] | Potency [3] | Potency [4] | Potency [5] | Potency [6]

COc1ccc(CC(=O)Nc2nc(-c3cccnc3)cs2)cc1
inactive: Potency [1] | Potency [2] | activation [3] 15.1% [at 17.1 µM, percent relative to cAMP agonist control] | Potency [4] | activity change, negative = inhibition [5] -4.63% [at 30.8 µM] | activation [6] -9.76% [at 30.8 µM]

CC(/C=C1\SC(=S)N(C(C(=O)O)C(C)C)C1=O)=C\c1ccccc1 (configuration not stated)
active: Potency [1] 47.8 µM
inactive: Potency [2] | Potency [3] | Potency [4] | Potency [5] | Potency [6]

CCOC(=O)c1cnc2ccccc2c1Nc1cccc(OC)c1
inactive: Potency [1] | Potency [2] | Potency [3] | outcome [4] inactive [at 12.7 µM] | Potency [5] | Potency [6]

O=c1[nH]c2cc3c(cc2cc1CN(Cc1ccccc1)Cc1nnnn1Cc1ccco1)OCCO3
active: Potency [1] 42.6 µM
inactive: Potency [2] | Potency [3] | Potency [4] | Potency [5] | Potency [6]

CC1(C(=O)NS(=O)(=O)c2ccc(C#N)cc2)CCN1C(=O)C1(c2ccccc2)CCCC1 (configuration not stated)
inactive: Potency [2] | Potency [3] | Potency [5] | Potency [6]
active: Potency [1] 37.9 µM | Potency [4] 33.8 µM

CCOC(=O)c1ccc(N2C(=O)c3[nH]nc(-c4ccc(OCC)cc4)c3C2c2cccs2)cc1 (configuration not stated)
inactive: Potency [1] | Potency [2] | Potency [3] | Potency [4] | Potency [5] | Potency [6]

O=C(O)c1cccc(NC(=O)c2cn(-c3ccccc3)nc2-c2cc3ccccc3o2)c1
inactive: Potency [2] | activation [3] 0.161% [at 17.1 µM, percent relative to cAMP agonist control] | Potency [4] | activity change, negative = inhibition [5] -4.75% [at 30.8 µM] | activation [6] 16.8% [at 30.8 µM]
active: Potency [1] 50.1 µM

O=C(Nc1cc(-c2ccccc2)sc1C(=O)O)c1cccc(F)c1
active: Potency [1] 47.8 µM
inactive: Potency [2] | Potency [3] | Potency [4] | Potency [5] | Potency [6]

Cc1ccccc1CN1C(=O)c2ccccc2Sc2ccc(C(=O)O)cc21
inactive: Potency [1] | Potency [2] | Potency [3] | Potency [4] | Potency [5] | Potency [6]

Cc1ccc(NC(=O)CN2C(=O)N/C(=C/c3ccccc3OCc3cccc(C(=O)O)c3)C2=O)cc1
active: Potency [1] 31.6 µM
inactive: Potency [2] | activation [3] -10.8% [at 17.1 µM, percent relative to cAMP agonist control] | Potency [4] | activity change, negative = inhibition [5] -1.86% [at 30.8 µM] | activation [6] 5.98% [at 30.8 µM]

O=C1Nc2c(Cl)cc(Cl)cc2C1=O
inactive: Potency [1] | Potency [2] | Potency [3] | Potency [4] | Potency [5]
active: Potency [6] 31.6 µM

O=C(O)C1CSC(c2ccco2)N1 (configuration not stated)
inactive: Potency [1] | Potency [2] | activation [3] 15.3% [at 17.1 µM, percent relative to cAMP agonist control] | Potency [4] | activity change, negative = inhibition [5] -26.6% [at 30.8 µM] | activation [6] 2.32% [at 30.8 µM]

CC(=O)NC(c1ccco1)c1cc(Cl)c2cccnc2c1O (configuration not stated)
inactive: Potency [1] | Potency [2] | Potency [3] | Potency [4] | Potency [5] | Potency [6]

Cc1[nH]c(C)c2c(=O)n(Cc3ccc(Cl)cc3)ncc12
inactive: Potency [1] | Potency [2] | Potency [3] | Potency [5] | Potency [6]
active: Potency [4] 15.1 µM

O=C(COC(=O)c1cccc(-n2cnnn2)c1)c1ccc(F)cc1
inactive: Potency [1] | Potency [2] | activation [3] 8.21% [at 17.1 µM, percent relative to cAMP agonist control] | Potency [4] | activity change, negative = inhibition [5] -3.01% [at 30.8 µM] | activation [6] 4.41% [at 30.8 µM]
